# Results filed as inconclusive are left out. Where a call stands in place of a potency, no number is given. Activity calls are given as the source filed them. The call rests on the fitted dose curve; in most records, active means well fitted inhibition curve with a large enough effect; inconclusive means small, poorly fitted or top-dose-only effect; inactive means no such curve, though single readings can be large or run the other way.
# Test: Acumen qHTS Assay for Inhibitors of the mTORC1 Signaling Pathway in WT MEF Cells: Hit Validation; further: nearly all actives have a fitted effect of over 60% in size
# How it was run: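 Read-out is immunofluorescent phospho-rpS6 (Ser235/236) normalised to PI-stained cell number, reported as % active cells using a 7.5 nM rapamycin threshold. Cells: WT or Tsc2-/-, p53-/- MEFs, compound-exposed 24 h at 37C; PI count also tracks viability.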
# Potency means the concentration at half of the fitted maximal effect.
row,SMILES,Potency
1,Cc1cc(C)c(NC(=O)C2CCN(c3nc4ccccc4n4cccc34)CC2)c(C)c1,inactive
2,CCCSc1ncc(Cl)c(C(=O)Nc2ccc(S(=O)(=O)N3CCCCC3C)cc2)n1 (stereo not given),inactive
3,COc1ccc(NC(=O)c2ccc3c(=O)n4nc(Nc5cc(C)ccc5C)sc4nc3c2)cc1,2930 nM (active)
4,Cc1ccc(NC(=O)CCNS(=O)(=O)c2cccc3nonc23)cc1Cl,inactive
5,CC1CCN(S(=O)(=O)c2ccc(C(=O)Nc3sc4c(c3C(N)=O)CC(C)(C)NC4(C)C)cc2)CC1,3290 nM (active)
6,COc1ccc(N(C)C(=O)c2cc(S(=O)(=O)N3CCc4ccccc43)cn2C)c(OC)c1,inactive
7,COc1ccc(OC)c(NC(=O)c2nnn(CC(=O)Nc3ccc(C(C)C)cc3)c2N)c1,inactive
8,CC(C)c1ccc(NS(=O)(=O)c2ccc3nc(-c4ccccc4)[nH]c3c2)cc1,inactive
9,CCOc1ccccc1NC(=O)c1cn(C2CCCC2)c(=O)c2c1c1ccccc1n2C,inactive
10,COc1ccc(-c2noc(CSc3nc(N)cc(=O)[nH]3)n2)cc1,inactive
11,CC(C)(C)c1ccc(S(=O)(=O)N2CCC(c3ccncc3)CC2)cc1,inactive
12,Cc1ccc(CNS(=O)(=O)c2cc(C(=O)Nc3cccc(C(F)(F)F)c3)ccc2F)cc1,inactive
13,CCCCCCCCCCCCCCC[C@H](O)[C@@H](N)CO,inactive
14,CCCCS(=O)(=O)c1oc(-c2cccs2)nc1S(=O)(=O)c1ccccc1,1310 nM (active)
15,O=C(NCCN1CCN(c2cccc(Cl)c2)CC1)Nc1ccccc1C(F)(F)F,inactive

# Reference: PubChem BioAssay AID651789 (National Center for Advancing Translational Sciences (NCATS), 2012)
